# Assay results published in the supplement of paper PMC11732987, “Enantioselective OTUD7B fragment discovery through chemoproteomics screening and high-throughput optimisation” (Communications Chemistry, 2025).
# Values without a mark were called inactive.
# Experiments:
# Test in all cases: log2 ratio of Biotin-Ahx-Ub-VS probe labelling (fragment/DMSO); higher = less target engagement (more negative = stronger competition), active = hit call of the paper (q ≤ 0.05, log2 ratio ≤ -1)
# Settings in all cases: compound concentration: 200 uM; treatment time: 3 h
# OTUD6B = biological target: T1, OTUD6B (UniProt Q8N6M0)
# T1 sequence (whole entry): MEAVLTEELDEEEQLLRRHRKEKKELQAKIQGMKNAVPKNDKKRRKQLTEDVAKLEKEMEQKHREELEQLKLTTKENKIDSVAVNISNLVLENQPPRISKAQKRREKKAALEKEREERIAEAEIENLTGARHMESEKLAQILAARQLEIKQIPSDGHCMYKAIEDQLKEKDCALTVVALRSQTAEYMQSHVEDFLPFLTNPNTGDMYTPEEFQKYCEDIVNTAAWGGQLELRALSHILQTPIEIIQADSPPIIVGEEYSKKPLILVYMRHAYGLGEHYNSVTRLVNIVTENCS
# Procedure, shortened: (§1)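 Labelled DUBs were enriched with NeutrAvidin, digested with LysC and trypsin, and run by diaPASEF LC-MS/MS. The labelling used Biotin-Ahx-Ub-VS at 0.5 µM final for 1 h on HEK293T lysate (495 µg per sample) previously treated in triplicate with fragment at 200 µM or vehicle for 3 h. Values are average log2 fragment/vehicle ratios by unpaired t-test on global-median-normalised Spectronaut quantities of proteins with ≥2 unique peptides.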
# OTUD7B = biological target: T2, OTUD7B (UniProt Q6GQQ9)
# T2 sequence (whole entry): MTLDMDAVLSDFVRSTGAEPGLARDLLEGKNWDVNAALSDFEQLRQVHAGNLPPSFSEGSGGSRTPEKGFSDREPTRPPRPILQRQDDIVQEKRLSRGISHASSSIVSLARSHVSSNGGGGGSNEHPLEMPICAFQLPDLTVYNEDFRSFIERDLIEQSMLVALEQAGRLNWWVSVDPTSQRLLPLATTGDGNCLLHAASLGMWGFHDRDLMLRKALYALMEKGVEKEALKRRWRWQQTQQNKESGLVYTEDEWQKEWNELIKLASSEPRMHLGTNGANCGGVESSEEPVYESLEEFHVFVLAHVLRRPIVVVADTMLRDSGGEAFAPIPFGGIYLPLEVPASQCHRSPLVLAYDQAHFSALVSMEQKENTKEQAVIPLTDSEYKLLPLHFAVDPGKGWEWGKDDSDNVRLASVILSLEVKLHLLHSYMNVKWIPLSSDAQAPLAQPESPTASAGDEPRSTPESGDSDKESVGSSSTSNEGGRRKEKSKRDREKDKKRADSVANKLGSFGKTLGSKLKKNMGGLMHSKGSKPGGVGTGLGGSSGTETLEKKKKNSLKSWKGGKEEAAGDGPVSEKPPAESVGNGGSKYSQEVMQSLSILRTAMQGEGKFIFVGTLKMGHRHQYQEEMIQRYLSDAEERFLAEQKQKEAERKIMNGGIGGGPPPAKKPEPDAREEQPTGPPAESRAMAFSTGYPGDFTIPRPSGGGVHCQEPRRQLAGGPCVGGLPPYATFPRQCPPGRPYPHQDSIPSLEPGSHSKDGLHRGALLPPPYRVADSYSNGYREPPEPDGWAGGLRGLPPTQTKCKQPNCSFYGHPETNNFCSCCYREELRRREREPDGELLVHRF
# Procedure, shortened: as §1
# PRPF8 = PRPF8 (UniProt Q6P2Q9)
# Procedure, shortened: as §1
# PSMD7 = biological target: T3, PSMD7 (UniProt P51665)
# T3 sequence (whole entry): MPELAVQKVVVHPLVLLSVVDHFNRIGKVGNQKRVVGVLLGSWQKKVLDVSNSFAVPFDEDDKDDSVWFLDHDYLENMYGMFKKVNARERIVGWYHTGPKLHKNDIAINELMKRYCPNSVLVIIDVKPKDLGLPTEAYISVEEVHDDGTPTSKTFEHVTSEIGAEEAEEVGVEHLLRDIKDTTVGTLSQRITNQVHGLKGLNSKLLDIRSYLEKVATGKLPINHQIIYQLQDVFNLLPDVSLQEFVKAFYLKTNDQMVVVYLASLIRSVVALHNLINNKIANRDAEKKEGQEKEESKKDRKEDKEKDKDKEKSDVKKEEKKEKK
# Procedure, shortened: as §1
# UCHL1 = UCHL1 (UniProt P09936)
# Procedure, shortened: as §1
# UCHL3 = biological target: T4, UCHL3 (UniProt P15374)
# T4 sequence (whole entry): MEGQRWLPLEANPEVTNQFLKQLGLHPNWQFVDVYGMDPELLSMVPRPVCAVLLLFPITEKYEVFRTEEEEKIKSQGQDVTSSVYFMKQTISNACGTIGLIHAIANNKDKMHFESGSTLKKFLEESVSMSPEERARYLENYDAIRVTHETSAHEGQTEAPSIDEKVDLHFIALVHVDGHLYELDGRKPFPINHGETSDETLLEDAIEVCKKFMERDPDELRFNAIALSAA
# Procedure, shortened: as §1
# UCHL5 = biological target: T5, UCHL5 (UniProt Q9Y5K5)
# T5 sequence (whole entry): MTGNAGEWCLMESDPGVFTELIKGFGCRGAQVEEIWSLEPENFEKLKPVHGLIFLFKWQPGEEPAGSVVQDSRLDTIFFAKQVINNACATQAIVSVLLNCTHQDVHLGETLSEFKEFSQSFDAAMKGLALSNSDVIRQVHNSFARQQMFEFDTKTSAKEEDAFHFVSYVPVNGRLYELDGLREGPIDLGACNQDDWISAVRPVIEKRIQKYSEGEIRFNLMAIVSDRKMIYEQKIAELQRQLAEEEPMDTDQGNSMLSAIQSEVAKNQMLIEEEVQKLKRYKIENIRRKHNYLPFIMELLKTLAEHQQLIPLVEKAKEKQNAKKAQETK
# Procedure, shortened: as §1
# USP10 = USP10 (UniProt Q14694)
# Procedure, shortened: as §1
# USP15 = biological target: T6, USP15 (UniProt Q9Y4E8)
# T6 sequence (whole entry): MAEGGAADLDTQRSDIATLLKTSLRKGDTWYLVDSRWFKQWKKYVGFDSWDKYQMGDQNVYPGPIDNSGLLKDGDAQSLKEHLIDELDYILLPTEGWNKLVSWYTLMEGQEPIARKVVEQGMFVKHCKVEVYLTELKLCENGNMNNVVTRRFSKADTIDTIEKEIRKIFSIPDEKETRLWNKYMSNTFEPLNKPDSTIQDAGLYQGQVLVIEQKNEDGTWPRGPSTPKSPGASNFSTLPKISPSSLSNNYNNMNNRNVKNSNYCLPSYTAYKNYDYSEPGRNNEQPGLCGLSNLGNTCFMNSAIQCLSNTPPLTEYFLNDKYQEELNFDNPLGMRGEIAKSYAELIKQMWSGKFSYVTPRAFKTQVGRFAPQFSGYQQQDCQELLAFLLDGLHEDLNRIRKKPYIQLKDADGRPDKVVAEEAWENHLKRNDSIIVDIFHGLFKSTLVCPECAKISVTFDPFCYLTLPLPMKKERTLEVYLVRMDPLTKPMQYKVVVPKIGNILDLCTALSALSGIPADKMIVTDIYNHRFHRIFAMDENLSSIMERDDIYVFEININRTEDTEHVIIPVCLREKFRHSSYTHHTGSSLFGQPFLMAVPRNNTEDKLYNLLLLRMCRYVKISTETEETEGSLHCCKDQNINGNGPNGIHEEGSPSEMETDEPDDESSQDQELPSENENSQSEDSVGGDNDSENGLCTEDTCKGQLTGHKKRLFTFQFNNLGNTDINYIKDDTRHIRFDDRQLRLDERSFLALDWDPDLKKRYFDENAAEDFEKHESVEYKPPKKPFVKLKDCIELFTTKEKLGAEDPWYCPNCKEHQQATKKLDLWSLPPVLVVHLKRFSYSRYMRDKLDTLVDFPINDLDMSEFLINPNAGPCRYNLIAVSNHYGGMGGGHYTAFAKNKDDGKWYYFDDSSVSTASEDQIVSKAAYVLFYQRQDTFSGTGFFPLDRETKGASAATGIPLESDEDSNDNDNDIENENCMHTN
# Procedure, shortened: as §1
# UCHL1, sequence (P09936 whole entry, looked up): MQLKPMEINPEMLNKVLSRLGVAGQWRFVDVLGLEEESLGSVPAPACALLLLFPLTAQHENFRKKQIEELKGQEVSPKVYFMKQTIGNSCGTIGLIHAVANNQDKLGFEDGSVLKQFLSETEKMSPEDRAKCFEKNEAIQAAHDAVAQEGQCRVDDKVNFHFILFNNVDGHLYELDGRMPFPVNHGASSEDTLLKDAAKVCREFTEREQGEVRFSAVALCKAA
# USP10, sequence (Q14694 whole entry): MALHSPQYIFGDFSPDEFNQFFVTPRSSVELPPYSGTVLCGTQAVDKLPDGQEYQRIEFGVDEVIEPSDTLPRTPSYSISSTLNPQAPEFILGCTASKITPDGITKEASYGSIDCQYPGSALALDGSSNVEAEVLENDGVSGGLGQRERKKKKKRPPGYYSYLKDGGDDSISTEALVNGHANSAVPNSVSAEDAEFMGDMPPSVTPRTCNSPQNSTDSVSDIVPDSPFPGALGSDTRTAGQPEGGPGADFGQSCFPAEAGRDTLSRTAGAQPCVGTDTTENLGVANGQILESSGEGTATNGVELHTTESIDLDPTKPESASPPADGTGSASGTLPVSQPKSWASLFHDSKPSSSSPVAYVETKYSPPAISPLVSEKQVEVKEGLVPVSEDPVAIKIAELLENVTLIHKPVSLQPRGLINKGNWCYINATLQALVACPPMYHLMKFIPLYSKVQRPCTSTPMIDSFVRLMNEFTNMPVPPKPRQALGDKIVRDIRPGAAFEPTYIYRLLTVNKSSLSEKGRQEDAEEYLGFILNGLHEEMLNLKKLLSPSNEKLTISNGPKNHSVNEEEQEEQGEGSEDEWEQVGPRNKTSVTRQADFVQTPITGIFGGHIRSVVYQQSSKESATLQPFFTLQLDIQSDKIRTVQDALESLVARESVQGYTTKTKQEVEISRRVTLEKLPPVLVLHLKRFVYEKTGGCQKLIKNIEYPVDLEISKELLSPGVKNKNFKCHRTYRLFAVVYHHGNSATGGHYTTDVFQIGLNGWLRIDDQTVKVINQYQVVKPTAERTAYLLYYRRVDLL
compound,measurement,setting,value
O=C(CCl)N(C1CCCC1)C1CCS(=O)(=O)C1 (centres undefined),log2 ratio of Biotin-Ahx-Ub-VS probe labelling,OTUD6B,-0.0743
same,log2 ratio of Biotin-Ahx-Ub-VS probe labelling,OTUD7B,-0.147
same,log2 ratio of Biotin-Ahx-Ub-VS probe labelling,PRPF8,0.17
same,log2 ratio of Biotin-Ahx-Ub-VS probe labelling,PSMD7,0.00755
same,log2 ratio of Biotin-Ahx-Ub-VS probe labelling,UCHL1,-1.47 (active)
same,log2 ratio of Biotin-Ahx-Ub-VS probe labelling,UCHL3,0.248
same,log2 ratio of Biotin-Ahx-Ub-VS probe labelling,UCHL5,-0.176
same,log2 ratio of Biotin-Ahx-Ub-VS probe labelling,USP10,-0.0694
same,log2 ratio of Biotin-Ahx-Ub-VS probe labelling,USP15,-0.235
